# VDR inhibitor – inhibitors of human vitamin D receptor; P11473; VDR-SRC2-3 peptide fluorescence polarization, 2 h; Potency, µM, for the others: max response, negative = inhibition, usual class: inhibitors; hit rate 0.93% among 400,000; AID 504847; further: on the % scale 0 is the no-effect control and ±100 the full control effect
# Target sequence (P11473 whole entry, looked up): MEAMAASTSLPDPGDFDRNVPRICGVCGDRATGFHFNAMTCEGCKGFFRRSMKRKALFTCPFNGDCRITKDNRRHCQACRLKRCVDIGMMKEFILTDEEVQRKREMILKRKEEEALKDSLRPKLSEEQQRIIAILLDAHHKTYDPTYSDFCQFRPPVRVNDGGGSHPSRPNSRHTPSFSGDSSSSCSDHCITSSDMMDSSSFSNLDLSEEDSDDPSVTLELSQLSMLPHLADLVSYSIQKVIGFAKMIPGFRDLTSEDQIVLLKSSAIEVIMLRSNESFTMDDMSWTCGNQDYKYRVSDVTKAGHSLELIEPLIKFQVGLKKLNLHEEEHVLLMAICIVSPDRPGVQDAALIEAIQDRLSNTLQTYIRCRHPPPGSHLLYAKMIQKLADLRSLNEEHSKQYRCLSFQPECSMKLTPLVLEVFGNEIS
#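 Measured by FP: displacement of SRC2-3 coactivator peptide from VDR by library compounds, following a two-hour ambient incubation.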
# JMJD2A Tudor – JMJD2A Tudor domain (human) inhibition. Potency, µM (series often up to 114 µM), for the others: at the top dose activity change, negative = inhibition, usual class: inhibitors. hit rate 4.4% among 390,000. O75164. AlphaScreen JMJD2A-Tudor / H3K4me3 peptide binding; further: on the % scale 0 is the no-effect control and ±100 the full control effect; nearly all actives have a fitted effect of over 50% in size
# HP1b binding inh – HP1-beta chromodomain-methylated histone interaction inhibition; Potency, µM (titrated, usually from 114 µM), for inactives: at the top dose activity change, negative = inhibition, most hits filed as inhibitors; P83916; AlphaScreen HP1-beta / biotin-H3K9me3 peptide binding; hit rate 0.56% among 390,000; further: nearly all actives have a fitted effect of over 70% in size
# Target sequence (P83916 whole entry, looked up): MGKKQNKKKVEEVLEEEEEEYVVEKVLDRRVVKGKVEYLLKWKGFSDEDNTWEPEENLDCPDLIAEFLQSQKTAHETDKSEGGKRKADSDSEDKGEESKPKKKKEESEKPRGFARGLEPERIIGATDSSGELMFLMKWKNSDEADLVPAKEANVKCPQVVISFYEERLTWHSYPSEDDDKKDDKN
#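 AlphaScreen: HP1-beta (50 nM) preformed 30 min with biotin-H3(1-18)K9me3 peptide (50 nM) in PBS pH 7.4, 0.01% Tween-20. Compound added for 30 min at RT, then streptavidin donor/nickel chelate acceptor beads (10 ug/mL) for 30 min.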
# BAZ2B block – inhibitors of human BAZ2B bromodomain; hit rate 4.4% among 360,000; Q9UIF8; AlphaScreen BAZ2B-H3K14Ac peptide displacement; Potency, µM (highest dose often 114 µM), inactives show at the top dose activity change, negative = inhibition, usual class: inhibitors; further: on the % scale 0 is the no-effect control and ±100 the full control effect; nearly all actives have a fitted effect of over 60% in size
#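 BAZ2B (50 nM) with biotin-H3(5-23)K14Ac peptide (50 nM) in PBS pH 7.4, 0.01% Tween-20, preformed 30 min, then compound 30 min at room temperature; top concentration 110uM. AlphaScreen streptavidin donor/nickel chelate acceptor beads (10 ug/mL final), 20 min dark, signal read.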
# L3MBTL1 block – blocks human L3MBTL1. AID 485360. Q9Y468. hit rate 0.66% among 230,000. AlphaScreen L3MBTL1–H3K9me1 peptide binding. Potency, µM (titrated, usually from 57.1 µM), inactives show at the highest dose activity, negative = inhibition, most hits filed as inhibitors; further: on the % scale 0 is the no-effect control and ±100 the full control effect; nearly all actives have a fitted effect of over 60% in size
#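 First, the protein-peptide complex forms for 30 min at room temperature (L3MBTL1 50 nM, biotinylated H3K9me1 peptide 75 nM). Next, compounds are pin-transferred and incubated 30 min. Finally, AlphaScreen beads are added and read after 30 min.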
# PLK1 PBD block – blocks phosphopeptide binding to human PLK1 polo-box domain; hit rate 2.8% among 360,000; Potency, µM, for the others: max response, negative = inhibition, usual class: inhibitors; Plk1 PBD binding of FITC phosphopeptide, fluorescence polarization; P53350; further: series mostly up to about 57 µM; on the % scale 0 is the no-effect control and ±100 the full control effect; nearly all actives have a fitted effect of over 65% in size
# Numbers without * were called inactive; ? = inconclusive; . = no result given; [ ] = remark or other dose. Hits are enriched below; roughly 6.9% of the tested compounds scored in any of these assays. The call rests on the fitted dose curve; in most records, active means well fitted curve in the direction sought with a large enough effect; inconclusive means small, poorly fitted or top-dose-only effect, or another doubt; inactive means no such curve, though single readings can be large; an effect the other way counts as inactive or inconclusive. Potency means the concentration at half of the fitted maximal effect.
SMILES,VDR inhibitor,JMJD2A Tudor,HP1b binding inh,BAZ2B block,L3MBTL1 block,PLK1 PBD block
CCOC(=O)CC1c2nc3ccccc3cc2CN1C(=O)OCC (stereo not drawn),.,.,.,.,.,0.0%
CC(C)OC(=O)c1cccc(NC(=O)CSc2nnc(N)s2)c1,6.2%,-8.3%,38.8%,-23.2%,.,-12.7%
Cn1ccc(=S)c2ccccc21,-15.3%,8.91µM*,-3.3%,.,.,11.9µM*
COc1ccc(OCC2c3cc(OC)c(OC)cc3CCN2C(=O)C(C)C)cc1 (stereo not drawn),-16.5%,56.2µM*,-8.3%,-36.6%,.,26.7µM*
O=C(Cc1ccccn1)c1ccc(Cl)cc1,-8.5%,11.2%,67.5%,-6.6%,8.3%,-2.9%
CC(C)C[C@H](NC(=O)CNC(=O)[C@H](CCC(N)=O)NC(=O)[C@H](CC(C)C)NC(=O)[C@H](CC(C)C)NC(=O)[C@H](CCCNC(=N)N)NC(=O)[C@H](CCC(N)=O)NC(=O)[C@H](CC(C)C)NC(=O)[C@H](CCCNC(=N)N)NC(=O)[C@H](C)NC(=O)CNC(=O)[C@H](CCC(=O)O)NC(=O)[C@H](CCCNC(=N)N)NC(=O)[C@H](CC(C)C)NC(=O)[C@H](CCCNC(=N)N)NC(=O)[C@H](CO)NC(=O)[C@H](CC(C)C)NC(=O)[C@H](CCC(=O)O)NC(=O)[C@H](CO)NC(=O)[C@@H](NC(=O)[C@H](Cc1ccccc1)NC(=O)[C@@H](NC(=O)CNC(=O)[C@H](CC(=O)O)NC(=O)[C@H](CO)NC(=O)[C@@H](N)Cc1cnc[nH]1)[C@@H](C)O)[C@@H](C)O)C(=O)N[C@H](C(N)=O)C(C)C,-0.2%,.,.,.,.,.
Cc1cc(/C=C(\C#N)C(=O)OCC(=O)N(C)c2c(N)n(Cc3ccccc3)c(=O)[nH]c2=O)c(C)n1CC(C)C,.,.,.,.,.,-0.7%
NC(=O)CSc1nnc(CNc2ccc(F)cc2)n1CC1CCCO1 (stereo not drawn),9.2%,-19.8%[57.1 µM],57.2%,14.9%,-0.3%,-13.6%
COC(=O)c1cccc(Cn2nc(C)c([N+](=O)[O-])c2C)c1,-29.2%,50.1µM*,9.1%,-14.6%,.,21.2µM*
CNC(=S)NCCCCc1cnc[nH]1,5.7%,.,.,.,.,.
CCOC(=O)[C@H]1[C@H]2COc3cc(OC)ccc3[C@@H]2N2C(=O)N(c3ccc(Cl)cc3)C(=O)[C@@]12C,-12.4%,-17.6%,-5.1%,-6.3%,-7.2%,-7.6%
CC1CCCN(c2ncnc3c2nnn3C)C1 (stereo not drawn),18.7%,-9.7%,22.9%,-1.0%,.,.
COc1ccccc1NC(=O)c1cc2cc(Br)ccc2cc1O,?,?,4.1%,50.1µM*,.,-27.1%
CCc1ccc(NC(=O)[C@H](NC(=O)[C@@H]2Cc3ccccc3CN2)c2ccccc2)cc1,-13.5%,?,25.6%,?,.,29.9µM*
COc1ccc(Br)c2oc(S)cc(=O)c12,?,35.5µM*,34.4%,-9.4%,7.3%,?
CCOc1ccc(CNS(=O)(=O)c2ccc(-c3cc(C(F)(F)F)on3)s2)cc1,15.8%,-10.4%,29.8%,1.4%,.,.
CS(=O)(=O)c1ccc(N)c(SSc2cc(S(C)(=O)=O)ccc2N)c1,25.1µM*,1.41µM*,?,35.5µM*,-20.7%,0.947µM*
Cc1cn([C@H]2C[C@H](O)[C@@H](CCC(=O)NCC(c3ccccc3)c3ccccc3)O2)c(=O)[nH]c1=O,.,.,.,.,.,-4.9%
CCn1c(=S)[nH]c2cc(C(=O)OC)ccc2c1=O,13.4%,-20.1%,36.2%,-23.1%,.,1.8%
CN(C)/C=N/C(=S)Nc1ccccc1Cl,-15.9%,-10.4%,16.2%,13.0%,-19.5%,-13.6%
CCCCCCCC/C=C\C/C=C\C/C=C\CCCC(=O)O,-1.8%,.,.,.,.,.
c1ccc2c(-n3ccnc3)nc(-c3ccoc3)nc2c1,31.6µM*,.,.,.,.,.
CC(C)C(=O)Nc1nnc2n1CCS2,4.8%,31.6µM*,3.4%[57 µM],1.7%,.,.
Cc1cc2ccccn2c1C(=O)c1cccc([N+](=O)[O-])c1,-3.9%,-18.1%,?,?,.,-10.4%
COCCn1c(=O)c(-c2ccccc2)nc2cnc(Oc3ccccc3)nc21,-10.0%,.,.,.,.,.
SMILES,VDR inhibitor,JMJD2A Tudor,HP1b binding inh,BAZ2B block,L3MBTL1 block,PLK1 PBD block
Cc1ccc(OCC(=O)c2ccc(Cl)s2)c([N+](=O)[O-])n1,?,56.2µM*,-13.3%,50.1µM*,-29.9%,?
CCOC(=O)c1nn(-c2ccc(C)cc2)c(=O)cc1OCC(=O)N1CCN(c2ccccc2)CC1,-2.9%,-27.0%,-2.0%,-6.1%,-5.7%,-6.8%
Cc1nc2c(C(=O)NCCC(C)C)c[nH]n2c(=O)c1Cc1ccccc1F,-5.9%,-13.2%,20.5%,4.1%,2.0%,21.2µM*
Cc1ccc(-c2nc3sccn3c2Nc2ccccc2C)cc1,-12.3%,44.7µM*,?,7.08µM*,.,.
CCOc1ccc(C(=O)NCC(c2ccc3c(c2)OCO3)N2CCN(c3ccccc3F)CC2)cc1 (stereo not drawn),2.7%,-32.3%,21.2%[57 µM],2.8%,.,.
CCOc1ccc2[nH]cc(C(=O)NCc3ccc(F)cc3)c(=O)c2c1,7.4%,-12.1%,14.4%,-2.8%,-2.9%,-15.4%
CC(C)C(Sc1nc(-c2ccccc2)cc(-c2ccccc2)c1C#N)C(=O)O (stereo not drawn),-7.1%,-16.9%,-13.5%,?,12.2%,18.9µM*
CC(=O)Nc1cccc(NC(=O)Nc2ccc(C(C)=O)cc2)c1,-3.3%,-4.3%,38.3%,7.6%,-7.1%[11.4 µM],-3.0%
O=C(NCCNC1CCC(c2ccccc2)CC1)c1ccc(F)cc1 (stereo not drawn),-0.1%,5.62µM*,?,25.1µM*,-1.8%,-7.3%
CC(CN1CCN(C)CC1)OC(=O)c1ccc(Cl)cc1 (stereo not drawn),-9.9%,?,28.4%,-6.0%,1.1%,-15.7%
Cc1nc(SCC(N)=O)c([N+](=O)[O-])[nH]1,-9.8%,39.8µM*,15.3%,-21.6%,-1.7%,2.7%
CCOc1ccc2nc(NC(=S)NCc3ccccc3)sc2c1,?,-15.5%,?,-0.3%,.,26.7µM*
Cc1ccc(CNc2ccc([N+](=O)[O-])cc2C(N)=O)cc1,0.7%,-10.4%,37.5%,2.4%,-1.6%,2.3%
COCCOCC(O)CN1CCN(c2ccccc2)CC1 (stereo not drawn),-2.9%,12.6µM*,-25.6%,50.1µM*,.,-6.9%
C/C=C/Cn1c(SCc2ccc(C)cc2)nc2c1c(=O)[nH]c(=O)n2C,?,-20.0%,-13.2%,-4.6%,-1.0%,21.2µM*
CC(C)c1cnc2c(c1SCC(=O)N1CCCCC1)c(=O)n(C)c(=O)n2C,19.4%,-4.9%,12.9%[57 µM],-10.3%,.,.
OC(CCCC(O)c1ccccc1)c1ccccc1 (stereo not drawn),-17.0%,-0.7%,23.6%,.,.,0.1%
O=c1[nH][nH]c2c1[C@H](c1ccc(Cl)cc1)O[C@H](C1CC1)C2,.,.,.,.,.,11.9µM*
N#Cc1nc(Nc2cccc(-c3ccccc3)c2)nc(NC2CCCC2)n1,.,-13.0%,.,.,.,.
NCc1c(O)ccc2ccccc12,.,.,.,-28.8%,2.3%,.
Cc1oc2c(C)c3oc(=O)c(CCC(=O)N4CCCCC4)c(C)c3cc2c1C,7.2%,-14.5%,30.7%,-2.8%,.,.
Cc1nc(COC(=O)c2ccc(CO)cc2)cs1,2.2%,-21.3%,45.4%,3.9%,-1.7%,-9.1%
CC(OCC(O)CN(C)CCOc1ccccc1)c1ccc(Cl)cc1 (stereo not drawn),-10.2%,3.55µM*,?,?,1.6%,-5.9%

# High-throughput results from PubChem BioAssay.
